# Reference: PubChem BioAssay (Tox21)
# A number with no mark means an inactive call. Activity calls are given as the source filed them. Calls come from the whole dose curve.
# Test: G protein-coupled receptor (GPCR) small molecule agonists, calcium flux assay: HEK293 wild type cell line counter screen (AID 1920065)
# Details: HEK293 WT calcium flux, fluorescence, agonist mode; series mostly up to 57.6 µM; activation: at the top concentration
# Method in brief: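 Calcium flux counter screen: compound added in agonist mode at 15 concentrations in triplicate to dye-loaded parental HEK293 cells. Fluorescence (480/540) read kinetically for 3 min; ATP served as positive control.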
# % is set by controls: 0 for no effect and ±100 for the full control effect.
Compound,activation,Potency
Nc1c(NC/C=C\COc2cc(CN3CCCCC3)ccn2)c(=O)c1=O,0.206% [at 11.8 µM],
O=S(=O)(O)c1ccc2cc(O)c(S(=O)(=O)O)cc2c1,0.545%,
COCCOCCOCCOCCOC,-0.599%,
COCCOCCOCCOCCOCCO,-0.135%,
CCCO,0.39%,
O=[N+]([O-])c1ccc(Oc2ccc([N+](=O)[O-])cc2)cc1,-1.57%,
CC[N+](C)(C)c1cccc(O)c1,1.68% [at 26.5 µM],
CCCCCCCN,-0.391%,
CS(C)(=O)=O,0.11%,
O=c1[nH]c(=O)c2cn[nH]c2[nH]1,0.042%,
CCC(COC(=O)CCS)(COC(=O)CCS)COC(=O)CCS,-0.341%,
CC(C)N=C(N)/N=C(\N)Nc1ccc(Cl)cc1,-0.257% [at 26.5 µM],
CC(C)(C)c1ccc(O)c(C(C)(C)C)c1,,inactive
CCCCCCCC(=O)N(C)C,0.126%,
CCCCC(C)C(=O)O (stereo unspecified),0.673%,
CCO[Si](CCCN=C=O)(OCC)OCC,-0.0637%,
CCCCCCCCO[C@@H]1O[C@H](CO)[C@@H](O)[C@H](O)[C@H]1O,-0.0065%,
Cc1ccc(N=Nc2c(O)ccc3ccccc23)c(C)c1,0.114% [at 26.5 µM],
CCCOCCO,,inactive
COc1ccc(N=[N+]([O-])c2ccc(OC)cc2)cc1,-1.25%,
Cc1cc(N)n(-c2ccccc2)n1,0.536%,
O=C1OC(=O)c2ccccc21,0.608%,
OC[C@H]1O[C@H](O[C@H]2O[C@H](CO)[C@@H](O)[C@H](O)[C@H]2O)[C@H](O)[C@@H](O)[C@@H]1O,-0.0236%,
CCSC(=O)N(CC)CC,-0.789%,
CCCCC(=O)N(C)C,0.0199%,
CC(=O)NC(Cc1ccccc1)C(=O)O (stereo unspecified),0.84% [at 26.5 µM],
